Screening data: PubChem, National Center for Advancing Translational Sciences (NCATS)
Pf growth 48h – inhibits P. falciparum growth in the first generation, 48 h. P. falciparum luciferase growth in erythrocytes, 48 h. Potency, µM (titrated, usually from 28.7 µM), most hits filed as inhibitors. actives 5.9% (n = 310,000)
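Luminescence readout; reporter = integrated firefly luciferase in P. falciparum. RBC culture at 2% hematocrit, 0.1% parasitemia final, 37 C/5% CO2; decreased signal taken as growth inhibition.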
SARS PLpro yeast-1 – SARS-CoV PLP inhibition in yeast. S. cerevisiae expressing SARS-CoV PLpro, growth rescue. Potency, µM (series often up to 32.9 µM), usual class: activators. actives 0.19% (n = 330,000); calls by dose curve; further: nearly all actives have a fitted effect of over 55% in size
Pf growth 96h – inhibits malaria parasite growth, 96 h | Potency, µM (highest dose often 28.7 µM), usual class: inhibitors | actives 6.9% (n = 320,000) | P. falciparum luciferase reporter growth, 96 h
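96 h incubation, 37 C, 5% CO2, of luciferase-reporter P. falciparum-infected RBCs (2% hematocrit, 0.05% parasitemia final) with test compounds; endpoint luminescence.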
NS1 inh – inhibitors of influenza NS1 protein function | Potency, µM (doses to about 46.1 µM) | actives 0.4% (n = 270,000) | AID 2326; calls by dose curve; further: actives are rising curves; nearly all actives have a fitted effect of over 50% in size
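Recovery from NS1-induced slow growth read by OD600 in budding yeast switched to galactose assay medium (pH 6.0, -URA) at 1:100 dilution. Compound 23 nl per well; the matching strain lacking NS1 serves as control.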
RE007 growth inh – less growth of the S. pombe RE007 Vpr strain; S. pombe RE007 Vpr strain, BacTiter-Glo ATP luminescence, 24 h; Potency, µM (series often up to 92.2 µM), most hits filed as inhibitors; actives 0.21% (n = 360,000); AID 651644; active means well fitted falling curve with a large enough effect; inconclusive means small, poorly fitted or top-dose-only effect; inactive means no such curve, though single readings can be large or run the other way; further: nearly all actives have a fitted effect of over 50% in size
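Fission yeast strain RE007, carrying one chromosomally integrated HIV-1 vpr copy, was seeded at OD 0.01 in PMG+AL medium with 23 nL pinned compound. After 24 h at 30 °C and 99% humidity, viability was read by BacTiter-Glo luminescence.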
SARS PLpro yeast-2 – Rescues yeast growth by inhibiting SARS-CoV PLpro | shares compounds with SARS PLpro yeast-1 | yeast expressing SARS-CoV PLpro, growth phenotype rescue | calls only | actives 19% (n = 1,000); call rule not given here
CLK4 cf ADPGlo – confirmation of inhibitors of human CDC-like kinase 4; shares compounds with Pf growth 48h; recombinant Clk4, RS peptide, ADP-Glo luminescence; Potency, µM (titrated, usually from 80 µM), usual class: inhibitors; actives 80% (n = 65); AID 1969
Target sequence (Q9HAZ1 whole entry, looked up): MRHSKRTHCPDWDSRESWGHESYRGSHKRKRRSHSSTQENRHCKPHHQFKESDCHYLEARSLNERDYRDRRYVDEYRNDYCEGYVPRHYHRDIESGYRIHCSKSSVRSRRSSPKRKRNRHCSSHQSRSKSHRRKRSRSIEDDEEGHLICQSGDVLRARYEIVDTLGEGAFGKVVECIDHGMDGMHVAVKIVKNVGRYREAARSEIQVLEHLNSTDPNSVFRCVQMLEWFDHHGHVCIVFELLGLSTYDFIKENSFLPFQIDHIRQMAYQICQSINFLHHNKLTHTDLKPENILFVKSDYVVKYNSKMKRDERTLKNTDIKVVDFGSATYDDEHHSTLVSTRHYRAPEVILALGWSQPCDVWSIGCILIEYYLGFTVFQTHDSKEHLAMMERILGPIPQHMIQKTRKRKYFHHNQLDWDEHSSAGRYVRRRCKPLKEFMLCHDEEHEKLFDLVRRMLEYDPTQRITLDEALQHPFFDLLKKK
CLK4 cf ADP-FP – CLK4 (human) inhibition, Transcreener FP confirmation; shares compounds with Pf growth 48h; recombinant Clk4, ADP Transcreener FP, RS peptide; Potency, µM (doses to about 80 µM), most hits filed as inhibitors; actives 70% (n = 65)
Numbers stand for hits; - = inactive; ? = inconclusive; . = no result shown; [ ] = remark or other dose. An excerpt weighted towards active compounds, which were near 9.5% of everything screened. Unless noted, the call rests on the fitted dose curve; in most records, active means well fitted curve in the direction sought with a large enough effect; inconclusive means small, poorly fitted or top-dose-only effect, or another doubt; inactive means no such curve, though single readings can be large; an effect the other way counts as inactive or inconclusive.

SMILES	Pf growth 48h	SARS PLpro yeast-1	Pf growth 96h	NS1 inh	RE007 growth inh	CLK4 cf ADPGlo	CLK4 cf ADP-FP	others
CC(=O)Nc1ccc(S(=O)(=O)N(C)CC(=O)OCC(=O)NC(C)C23CC4CC(CC(C4)C2)C3)cc1 (stereo not drawn)	-	?	-	-	-	.	.	SARS PLpro yeast-2=-
OCCCNCc1ccncc1	.	.	.	-	.	.	.
Cc1ccc(C(C)C)c(OCc2ccc(C(=O)N/N=C/c3cccc(O)c3O)cc2)c1	1.7µM	2.8µM	2.6µM	-	?	.	.	SARS PLpro yeast-2=?
COc1ccc(C(=O)CSc2nnc(NC(=O)C3CC(=O)N(c4ccccc4)C3)s2)cc1 (stereo not drawn)	-	?	-	-	-	.	.	SARS PLpro yeast-2=?
COc1cccc(-c2ccc3ncnc(NCc4cccnc4)c3c2)c1	?	-	?	.	.	2.5µM	4.5µM
C/C(CC/C(C)=N/O)=N/O	.	.	.	-	.	.	.
Cc1cccc(CNc2ncnc3ccc(-c4ccc5c(c4)OCO5)cc23)c1	5.9µM	-	3.3µM	.	.	0.11µM	0.1µM
CCOC(=O)[C@]1(CC(=O)O)CCCC1=O	.	.	.	-	.	.	.
c1cncc(CNc2ncnc3ccc(-c4ccco4)cc23)c1	?	-	?	.	.	2.8µM	8.9µM
Cc1csc(CNc2ncnc3ccc(-c4ccc5c(ccn5C)c4)cc23)c1	3.7µM	-	5.9µM	.	.	14µM	40µM
O=C(CCN1CCN(Cc2ccccc2)CC1)NNC(=O)Nc1cccc(C(F)(F)F)c1	-	-	-	-	-	.	.
c1csc(CNc2ncnc3ccc(-c4ccc5c(c4)OCO5)cc23)c1	?	-	?	.	.	0.071µM	0.045µM
CN(C)c1ccc(-c2nnn(Cc3ccccc3Br)n2)cc1	?	-	?	-	-	.	.
COc1cccc(CC(=O)OCC(=O)NC(Cc2ccccc2)C(C)=O)c1 (stereo not drawn)	?	-	-	.	-	.	.
C/C=C(\C)CN1CCC(n2nccc2NC(=O)c2ccc3c(c2)OCO3)CC1	-	-	-	-	-	.	.
Cc1cccc(-c2ccc3ncnc(N(C)Cc4ccco4)c3c2)c1	12µM	-	?	.	.	2.5µM	3.2µM
Cc1cccc(CNc2ncnc3ccc(-c4ccccc4Cl)cc23)c1	5.2µM	-	1.5µM	.	.	7.9µM	?
Fc1cccc(CNc2ncnc3ccc(-c4ccccc4Cl)cc23)c1	5.9µM	-	2.1µM	.	.	7.9µM	10µM
COc1ccccc1C(=O)NC(=S)Nc1ccc(NC(=O)c2cccs2)cc1	?	?	-	-	-	.	.	SARS PLpro yeast-2=-
Cc1cccc(CNc2ncnc3ccc(-c4cccc(Cl)c4)cc23)c1	6.6µM	-	4.1µM	.	.	13µM	?
COc1ccc(C(=O)NCC(=O)N2CCN(C(=O)c3ccco3)CC2)cc1	-	?	-	-	-	.	.
COc1ccc(C(=O)COC(=O)C2CC3CCCC(C2)C3=O)cc1Br (stereo not drawn)	?	?	-	.	-	.	.	SARS PLpro yeast-2=-
CCOC(=O)CSc1nc2ccccc2c(=O)n1C	?	?	-	-	-	.	.	SARS PLpro yeast-2=-
CN(Cc1ccco1)c1ncnc2ccc(-c3cccc(Cl)c3)cc12	6.6µM	-	9.3µM	.	.	1.4µM	1.6µM
CN(Cc1ccco1)c1ncnc2ccc(-c3ccc4c(c3)OCO4)cc12	?	-	?	.	.	0.063µM	0.05µM
SMILES	Pf growth 48h	SARS PLpro yeast-1	Pf growth 96h	NS1 inh	RE007 growth inh	CLK4 cf ADPGlo	CLK4 cf ADP-FP	others
COc1cc2c(cc1OC)C(C(=O)Nc1ccc(F)c(Cl)c1)CC(=O)N2 (stereo not drawn)	-	-	-	-	-	.	.
Cc1ccc(C2(C)NC(=O)N(CC(=O)NCc3cccs3)C2=O)cc1 (stereo not drawn)	-	?	-	-	-	.	.	SARS PLpro yeast-2=-
Cc1ccc(-c2cc(C(=O)NCc3cnn(C)c3C)c3cc(Br)ccc3n2)cc1	-	?	?	-	-	.	.	SARS PLpro yeast-2=-
COc1ccc2c(c1)sc1nc(=O)ccn12	-	-	?	-	-	.	.
COCC(=O)Nc1ccc(C(=O)Nc2ccccc2Cl)cc1	-	-	-	-	.	.	.
Cc1cccc(-c2ccc3ncnc(NCc4cccc(F)c4)c3c2)c1	0.042µM	-	1.3µM	.	.	4µM	7.9µM
CC(=O)Oc1cc2oc(=O)cc(C)c2cc1Cl	-	-	-	-	-	.	.
CN1C(=O)c2ccc(S(=O)(=O)c3ccc(C(=O)O)cc3)cc2C1=O	-	-	-	-	-	.	.
c1csc(CNc2ncnc3ccc(-c4ccoc4)cc23)c1	?	-	?	.	.	0.22µM	0.25µM
